BoNT-A LC inh2: inhibitors of Botulinum neurotoxin A light chain protease | inhibition, % at 10 µM | multiplex microsphere protease substrate cleavage, flow cytometry | hit rate 0.17% among 360,000 | AID 588499
BoNT F protease: blocks Botulinum neurotoxin F light chain protease; Multiplex microsphere protease cleavage assay, flow cytometry; inhibition, % at 10 µM; hit rate 0.22% among 360,000; in the data active means inhibition above about 35%, passing the limit was not always enough; inconclusive means no clear call, values can overlap the other calls
VHR inh abs: inhibitors of human VHR1 phosphatase (DUSP3). P51452. recombinant VHR phosphatase, pNPP absorbance. inhibition, % at 13.3 µM. hit rate 0.52% among 290,000; in the data active means inhibition above about 50%
Bead autofluor: compound fluorescence in toxin protease inhibitor counterscreen | AID 624483 | compound autofluorescence counterscreen, microsphere flow cytometry; hits give high values | fluorescence intensity (test concentration not listed) | hit rate 3.1% among 360,000; in the data active means fluorescence intensity above about 16000; inconclusive means no clear call, values can overlap the other calls
MazF activator: increases E. coli MazEF RNase cleavage of RNA. activation, % at 20 µM. AID 504720. FAM/BHQ RNA-DNA oligo cleavage fluorescence, 5 h. P0AE70. hit rate 0.32% among 350,000; in the data active means activation above about 50%
Anthrax LF inh2: blocks Bacillus anthracis lethal factor protease; inhibition, % at 10 µM; hit rate 0.12% among 360,000; AID 588501; P15917; multiplex microsphere protease cleavage assay, LF
Target sequence (P15917 whole entry, looked up): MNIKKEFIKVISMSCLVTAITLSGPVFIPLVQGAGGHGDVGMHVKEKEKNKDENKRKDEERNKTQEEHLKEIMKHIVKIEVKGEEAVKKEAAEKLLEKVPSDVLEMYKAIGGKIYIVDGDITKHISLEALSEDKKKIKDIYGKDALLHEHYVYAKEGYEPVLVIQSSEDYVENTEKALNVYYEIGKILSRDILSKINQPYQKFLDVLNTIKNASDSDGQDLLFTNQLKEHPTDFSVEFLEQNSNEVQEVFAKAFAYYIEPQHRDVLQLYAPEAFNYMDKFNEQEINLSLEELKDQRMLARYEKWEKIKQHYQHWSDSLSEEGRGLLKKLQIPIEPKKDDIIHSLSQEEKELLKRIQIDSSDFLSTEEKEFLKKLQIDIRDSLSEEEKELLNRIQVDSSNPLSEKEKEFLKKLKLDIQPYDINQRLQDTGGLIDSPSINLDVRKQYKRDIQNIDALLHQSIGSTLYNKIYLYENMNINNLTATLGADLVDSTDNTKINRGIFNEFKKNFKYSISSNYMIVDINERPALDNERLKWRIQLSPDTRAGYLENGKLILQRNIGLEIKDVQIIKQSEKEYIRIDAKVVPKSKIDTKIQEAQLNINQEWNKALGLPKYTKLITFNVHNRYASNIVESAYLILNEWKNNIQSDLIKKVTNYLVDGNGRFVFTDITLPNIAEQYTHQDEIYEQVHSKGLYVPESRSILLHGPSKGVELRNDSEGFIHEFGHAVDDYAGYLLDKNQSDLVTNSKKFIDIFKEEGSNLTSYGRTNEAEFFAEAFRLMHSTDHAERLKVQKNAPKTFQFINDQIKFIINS
Hits are given with their value; 0 = inactive; ? = inconclusive; - = no result shown. In the library only some 4.1% were active in any assay of this set; here they are far more common. Unless noted, no stated cut-off is given here; in the data, active means inhibition above about 30%; inconclusive means no clear call, values can overlap the other calls; inactive means below that.

SMILES	BoNT-A LC inh2	BoNT F protease	VHR inh abs	Bead autofluor	MazF activator	Anthrax LF inh2
COC(=O)C1=Nc2ccccc2/C1=C\c1c(O)n(C)c(=O)n(C)c1=O	0	0	0	0	0	0
Cc1cc(CNC(=O)c2cccc(OC3CCN(S(=O)(=O)N(C)C)CC3)c2)on1	0	0	0	0	0	0
O=[N+]([O-])c1ccc2nccn2c1	0	0	0	24475	0	0
Cc1ccc(OC(=O)COc2ccccc2C)cc1	0	0	0	0	0	0
O=C(NC(Cc1ccccc1)C(=O)O)c1ccc(S(=O)(=O)N2CCOCC2)cc1 (stereo not drawn)	0	0	0	19429	0	0
COc1ccc(-c2nc(CS(=O)CC(=O)NCCCN3CCCC3)c(C)o2)cc1OC (stereo not drawn)	0	0	0	0	0	0
Cc1nnc(NC(=O)CSc2nnc(C(C)NC(=O)c3ccccc3F)n2C)s1 (stereo not drawn)	0	0	0	0	0	0
O=C(c1ccc(Cl)cc1Cl)c1ncc(C(F)(F)F)cc1Cl	0	0	0	0	0	0
COc1ccc(-c2nnn(CCc3nn[nH]n3)n2)cc1OC	0	0	0	21931	0	0
Cc1ccc(Cn2c(CN3CC(C)OC(C)C3)nc3c2c(=O)[nH]c(=O)n3C)cc1 (stereo not drawn)	0	0	0	20485	0	0
O=C1Nc2ccccc2CN2C(=O)c3cc(Cl)ccc3NC(=O)C12 (stereo not drawn)	0	0	-	0	-	0
CNC(=O)NC(=O)C(OC(=O)CCNS(=O)(=O)c1ccccc1)c1ccccc1 (stereo not drawn)	0	0	0	18283	0	0
COc1nc(NCc2cccnc2)nc(NC2CCCCC2)n1	0	0	0	0	0	0
CCOC(=O)c1cnc(-n2nc(C)cc2C)nc1NCc1ccccc1	0	0	0	?	0	0
Cc1ccc(NC(=O)CCNC(=O)c2ccco2)cc1	0	0	0	0	0	0
NS(=O)(=O)c1ccc(CCNS(=O)(=O)c2ccc3c(c2)NC(=O)CO3)cc1	0	0	0	0	0	0
Cc1ccc(C)c(C(=O)n2cnnc2N)c1	0	0	0	0	0	0
CCC1(CC)C(=O)NC(=NCCc2c[nH]c3ccccc23)NC1=O	0	0	0	17043	0	0
CCOC(=O)C(=O)Nc1ccccc1C(=O)NC(C)C	0	0	0	22964	0	0
Cc1cccc(N(C)S(=O)(=O)c2c(C)[nH]c(C)c2C(=O)N2CCCC2)c1	0	0	54	0	0	0
C=CCSc1cc(C)nc2c(-c3ccc(Cl)cc3)c(C)nn12	0	0	0	20069	0	0
Cc1cccc(C)c1NC(=O)C(c1ccccc1OC(F)(F)F)N1CCN(c2ccc(F)cc2)CC1 (stereo not drawn)	0	0	-	0	-	0
Cc1nc(CN(C)C(=O)CC2C(=O)NCCN2Cc2ccc(-c3ccccc3)cc2)cs1 (stereo not drawn)	0	0	0	0	0	0
O=C(NC1CCCC1)c1ccc(CS(=O)(=O)Cc2ccccc2F)o1	0	0	0	0	0	0
Cc1cc(NC(=O)Cn2nnc3sc4c(c3c2=O)CCC(C(C)(C)C)C4)no1 (stereo not drawn)	?	0	0	24311	0	0
SMILES	BoNT-A LC inh2	BoNT F protease	VHR inh abs	Bead autofluor	MazF activator	Anthrax LF inh2
COCCSc1nc(N)c(NC(=O)c2ccco2)c(=O)[nH]1	0	0	0	0	0	0
O=C(CSc1nc2ccc([N+](=O)[O-])cc2[nH]1)NC1CCCCCC1	0	0	0	0	0	0
Cc1ccc(S(=O)(=O)c2c(C)cc(C)nc2Cl)c(C)c1	?	0	0	22797	0	0
CCCCN(C(=O)C(C)Oc1ccc(Br)cc1)c1c(N)n(CC(C)C)c(=O)[nH]c1=O (stereo not drawn)	0	0	-	0	0	0
O=C1NC(=S)S/C1=C/c1ccc(OC(=O)c2ccco2)cc1	0	0	0	0	74	0
Cc1cc(C)cc(N=c2c([N+](=O)[O-])nn(-c3cccc(Cl)c3)n2O)c1	0	0	0	22853	0	0
C=CCSC1=N/C(=C\c2cc(OC)c3c(c2)OCO3)C(=O)S1	0	0	0	0	518	0

Screening results (PubChem)
